CR mimetic SO: yeast age-related superoxide inhibition as caloric restriction mimetic. S. cerevisiae aged cells, superoxide DHE fluorescence; hits give low values. superoxide response (% of plate mean), % at 10 µM. 330,000 tested, 0.18% active. AID 2690;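 active = superoxide response under a set limit, about three screen SD below normal, cut at about 65% in these data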;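 also: yeast aged for seven days with compound at 30 °C before DHE staining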
UBC13 polyUb: inhibitors of human UBC13 polyubiquitin chain formation | P61088 | TR-FRET | inhibition, % at 20 µM | 330,000 tested, 0.47% active | AID 485273; in the data active = inhibition above about 45%, passing the limit was not always enough; inconclusive = no clear call, values can overlap the other calls
NALP1 inh: blocks the NALP1 inflammasome reconstituted in yeast; S. cerevisiae NALP1/ASC/caspase-1 growth, X-gal OD620, 72 h; inhibition, % at 10 µM; 280,000 tested, 0.61% active; in the data active = inhibition mostly above about 24%, no sharp cut-off; inactive = mostly below about 32%
dFosB act: mouse delta FosB homodimer activation | P13346 | purified delta FosB, TAMRA-CDK5 oligo fluorescence polarization; percent of positive-control signal above neutral wells | activation, % at 25 µM | 340,000 tested, 0.99% active | AID 493131;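 active = mean activation above about 17%, with every replicate also reaching it, limit read from the data, passing the limit was not always enough; inconclusive = only one of the two conditions met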
Target sequence (P13346 whole entry, looked up): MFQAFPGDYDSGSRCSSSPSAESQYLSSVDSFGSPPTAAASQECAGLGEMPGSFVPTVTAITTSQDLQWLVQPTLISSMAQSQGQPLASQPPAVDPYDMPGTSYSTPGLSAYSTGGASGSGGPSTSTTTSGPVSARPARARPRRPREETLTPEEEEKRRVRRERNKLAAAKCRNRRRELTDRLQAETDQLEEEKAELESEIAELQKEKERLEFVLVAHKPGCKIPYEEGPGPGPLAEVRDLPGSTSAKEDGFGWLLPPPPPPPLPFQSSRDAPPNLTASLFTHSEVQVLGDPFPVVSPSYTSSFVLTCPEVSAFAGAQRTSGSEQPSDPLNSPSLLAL
NR3A LBD binder: modulators (binders) of human NR3A ligand-binding domain. 340,000 tested, 2.5% active. NR3A LBD differential scanning fluorimetry, Tm shift; 0% = protein alone, 100% = glycine-bound protein. Tm shift relative to glycine control, % at 25 µM;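 active = melting temperature shift of at least 10% of the positive control shift, at one fixed dose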
Casp3 UBC13 ctr: counter-screen for UBC13 inhibitors: human caspase-3 inhibition; 1,400 tested, 4% active; Recombinant caspase-3, Caspase-Glo 3/7 luminescence, 60 min; inhibition, % at 20 µM; shares compounds with UBC13 polyUb;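 active = mean inhibition across replicates above about 26%, limit read from the data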
Target sequence (P42574 whole entry, looked up): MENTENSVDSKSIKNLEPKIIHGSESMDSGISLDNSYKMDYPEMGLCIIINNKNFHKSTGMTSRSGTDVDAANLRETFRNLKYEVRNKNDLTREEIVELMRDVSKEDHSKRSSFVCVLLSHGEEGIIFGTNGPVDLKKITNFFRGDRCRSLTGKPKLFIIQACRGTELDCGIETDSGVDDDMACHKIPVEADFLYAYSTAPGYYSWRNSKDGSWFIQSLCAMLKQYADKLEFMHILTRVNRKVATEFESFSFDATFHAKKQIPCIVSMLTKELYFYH
UBC13 conf: human UBC13 polyubiquitin inhibition, confirmed | shares compounds with UBC13 polyUb | UBC13 polyubiquitination, TR-FRET, biochemical | inhibition, % at 10 µM | 1,400 tested, 68% active | AID 488859; in the data active = inhibition above about 45%; inconclusive = no clear call, values can overlap the other calls
Of the large screens only hits and unclear results are named; the others gave an inactive call (follow-up assays come after a bar, where shown). Sampled rows, rich in hits. Any-hit rate of the full collection: about 4.3%.

CC(C)(O)CC[C@@H](O)[C@](C)(O)[C@H]1CC[C@@]2(O)C3=CC(=O)[C@@H]4C[C@@H](O)[C@@H](O)C[C@]4(C)[C@H]3CC[C@]12C	none
COc1ccccc1NC(=O)COc1cccnc1[N+](=O)[O-]	UBC13 polyUb 46 (no result: NALP1 inh) | Casp3 UBC13 ctr inactive | UBC13 conf inactive
Cn1ccs/c1=N\C(=O)Nc1ccccc1	none
COc1ccc(/C=C2/Sc3ccc(C(=O)NCCN4CCCCCC4)cc3NC2=O)cc1	UBC13 polyUb 67, dFosB act 82 | Casp3 UBC13 ctr inactive | UBC13 conf 86
CC(=O)c1cccc(NC(=O)CSc2nnnn2C2CCCC2)c1	none (no result: CR mimetic SO)
NC(N)=N/N=C/c1ccc(OCc2ccccc2)cc1	UBC13 polyUb 50 | Casp3 UBC13 ctr inactive | UBC13 conf 53
COc1ccc(CCNC(=O)Cn2nnc(C(=O)Nc3ccc(Br)cc3)c2N)cc1OC	none
C#CCOCCOCCOCCNc1nc(N2CCN(C(=O)[C@H](CCCCN)n3cc([C@@H](N)C(C)CC)nn3)CC2)nc(N2CCN(C(=O)[C@H](Cc3ccc(O)cc3)n3cc([C@@H](N)CC(C)C)nn3)CC2)n1 (some centres not stated)	UBC13 polyUb 57 | Casp3 UBC13 ctr inactive | UBC13 conf inactive
COc1cccc(CN(C)C(=O)c2cc(S(=O)(=O)N3CCCC3)ccc2C)c1OC	none (no result: NALP1 inh)
CCCCN(CC)S(=O)(=O)c1ccc(C(=O)N(CCCN(C)C)c2nc3cc(C)cc(C)c3s2)cc1	UBC13 polyUb 80.0 | Casp3 UBC13 ctr inactive | UBC13 conf 102.2
COc1cccc(CNC(=O)Cn2nc(C)c([N+](=O)[O-])c2C)c1	none
CC(=O)O[C@H]1[C@@H](O)[C@H](O)[C@H](Oc2c(O)c(C)c3c4c2[C@@H](C)CC[C@@H]4[C@@H](C)C[C@H]3C=C(C)C)O[C@H]1C	UBC13 polyUb 52 (no result: NALP1 inh) | Casp3 UBC13 ctr inactive | UBC13 conf inactive
C#CCOCCOCCOCCNc1nc(N2CCN(C(=O)[C@H]([C@@H](C)CC)n3cc([C@@H](N)CC(C)C)nn3)CC2)nc(N2CCN(C(=O)[C@H](Cc3cc4ccccc4[nH]3)n3cc([C@@H](N)Cc4ccc(O)cc4)nn3)CC2)n1	UBC13 polyUb 74 (no result: dFosB act) | Casp3 UBC13 ctr inactive | UBC13 conf 66
COc1ccc(-c2c3c(nc4sc(C(=O)Nc5ccccc5)c(N)c24)CCC3)cc1	UBC13 polyUb 46 (no result: NALP1 inh) | Casp3 UBC13 ctr inactive | UBC13 conf inactive
COC(=O)c1c(NC(=O)C(=O)N2CCCC2)sc2c1CC(C)(C)OC2	UBC13 polyUb 47.8 | Casp3 UBC13 ctr inactive | UBC13 conf 100.5
Cc1ccccc1C(=O)NCC(=O)NNC(=S)NC(=O)c1ccccc1	UBC13 polyUb 80.4 | Casp3 UBC13 ctr inactive | UBC13 conf 81.9
C#CCOCCOCCOCCNc1nc(N2CCN(C(=O)[C@H](CCCCN)n3cc([C@@H](N)CC(C)C)nn3)CC2)nc(N2CCN(C(=O)[C@H](Cc3cc4ccccc4[nH]3)n3cc([C@@H](N)Cc4ccc(O)cc4)nn3)CC2)n1	UBC13 polyUb 103, dFosB act 59 (no result: CR mimetic SO) | Casp3 UBC13 ctr inactive | UBC13 conf 116
CC1CCCC(NC(=O)Cc2ccc(Br)cc2)C1C (configuration not stated)	none
Cn1cccc1C(=O)NCC(c1ccco1)N1CCCCC1 (configuration not stated)	none (no result: NALP1 inh)
C#CCOCCOCCOCCNc1nc(N2CCN(C(=O)CCCCCCCCCCNC(=O)[C@H](CCCCN)n3cc(C[C@@H](C)CC)nn3)CC2)nc(N2CCN(C(=O)CCCCCCCCCCNC(=O)[C@H](CCCN=C(N)N)n3cc(C[C@@H](C)CC)nn3)CC2)n1	UBC13 polyUb 125.0 (no result: NALP1 inh) | Casp3 UBC13 ctr inactive | UBC13 conf 124.6
Cc1ccc(NC(=O)c2ncn(CCCNCc3ccccc3)n2)cc1C	none (no result: CR mimetic SO, UBC13 polyUb, NALP1 inh)
CCOc1cc(-c2nc(-c3ccc(OC)cc3)no2)cc(OCC)c1OCC	none
O=C(CN1CCN(c2ccc(Cl)cc2)CC1)Nc1cccc(F)c1	none
CCOc1cccc2sc(N(CCCN(C)C)C(=O)c3ccc(S(=O)(=O)N(CC)Cc4ccccc4)cc3)nc12	UBC13 polyUb 50.7 | Casp3 UBC13 ctr inactive | UBC13 conf 92.6
COc1ccc(S(=O)(=O)N2CCOC2CNC(=O)C(=O)NCCc2ccccc2)cc1 (configuration not stated)	none
COc1ccc(C(=O)N[C@H](C(=O)NCCc2ccc3c(c2)OCCO3)C(C)C)cc1	none (no result: NALP1 inh)
COc1ccccc1NC(=O)c1nnn(CC(=O)Nc2cccc(SC)c2)c1N	none (no result: NALP1 inh)
CC(C)[C@H](CN1CCC[C@H]1CN1C(N)=NC[C@@H]1Cc1ccccc1)N1C[C@@H](Cc2ccccc2)N(CCc2ccc(Cl)c(Cl)c2)C1=N	UBC13 polyUb 75 (no result: NALP1 inh) | Casp3 UBC13 ctr inactive | UBC13 conf 76
CNC(=O)COC(=O)c1cc(NC(=O)c2ccco2)c(OC)c(OC)c1	none
CCN(Cc1ccccc1)S(=O)(=O)c1ccc(C(=O)N(CCCN(C)C)c2nc3cc(C)cc(C)c3s2)cc1	UBC13 polyUb 74.1 (no result: NALP1 inh) | Casp3 UBC13 ctr inactive | UBC13 conf 108.7
Oc1ccc(Br)cc1/C=N/Nc1nc(N2CCCCC2)nc(N2CCOCC2)n1	none (no result: dFosB act)
N#Cc1ccsc1NC(=O)C1CCN(C(=O)c2ccc(F)cc2)CC1	UBC13 polyUb 58.8 (no result: NALP1 inh) | Casp3 UBC13 ctr inactive | UBC13 conf inactive
CN1CCN(Cc2nc3ccccc3c(=O)n2Cc2nc(-c3ccc([N+](=O)[O-])cc3)cs2)CC1	UBC13 polyUb 79 | Casp3 UBC13 ctr inactive | UBC13 conf 57
COCCN=c1scc(-c2ccco2)n1/N=C/c1ccc(O)c(O)c1O	UBC13 polyUb 46.3 | Casp3 UBC13 ctr inactive | UBC13 conf inactive
COC(=O)C1=C(C)N(C)C(=O)NC1c1c(O)ccc2ccccc12 (configuration not stated)	none
CC1CC2(C)Oc3ccccc3CC2C(C)C1CNCCCN(C)C (configuration not stated)	none
Cc1ccccc1C(=O)NCC(=O)NNC(=S)NC(=O)c1ccccc1C	UBC13 polyUb 87.4 | Casp3 UBC13 ctr inactive | UBC13 conf 78.3
c1ccc(C[C@H]2CN=C(Nc3ccccc3)N2CC2CCCCC2)cc1	none (no result: NALP1 inh)
C/C=C(\CS(=O)(=O)c1ccccc1)S(=O)(=O)c1ccccc1	none
CCOCCCNS(=O)(=O)c1ccc2c(c1)oc(=O)n2CC(=O)OCC	none (no result: NALP1 inh)
COc1ccc(OCCCC(=O)Nc2ccc(S(=O)(=O)N3CCOCC3)cc2)cc1	UBC13 polyUb 57.6, NR3A LBD binder 11.0 (no result: NALP1 inh) | Casp3 UBC13 ctr inactive | UBC13 conf 55.4
C#CCOCCOCCOCCNc1nc(N2CCN(C(=O)C(Cc3ccc(O)cc3)n3cc(C(N)C(C)CC)nn3)CC2)nc(N2CCN(C(=O)C(Cc3ccc(O)cc3)n3cc(C(N)C(C)CC)nn3)CC2)n1 (configuration not stated)	UBC13 polyUb 49 | Casp3 UBC13 ctr inactive | UBC13 conf inactive
COC(=O)c1ccccc1NC(=O)CSc1ncn[nH]1	none (no result: NALP1 inh)

Assay outcomes as filed in PubChem BioAssay.
